Each structure is given as a SMILES string. About 4,000 (25%) of roughly 16,000 compounds were called active. Not shown: some 26% with an inconclusive outcome. Not all results are given here. A number with no mark means an inactive call. The call rests on the fitted dose curve; in most records, active means well fitted curve in the direction sought with a large enough effect; inconclusive means small, poorly fitted or top-dose-only effect, or effect the other way; inactive means no such curve, though single readings can be large or run the other way.
On the % scale 0 is the no-effect control and ±100 the full control effect.

Sequence of Cytochrome P450 2C9 (Homo sapiens) (P11712 whole entry, looked up): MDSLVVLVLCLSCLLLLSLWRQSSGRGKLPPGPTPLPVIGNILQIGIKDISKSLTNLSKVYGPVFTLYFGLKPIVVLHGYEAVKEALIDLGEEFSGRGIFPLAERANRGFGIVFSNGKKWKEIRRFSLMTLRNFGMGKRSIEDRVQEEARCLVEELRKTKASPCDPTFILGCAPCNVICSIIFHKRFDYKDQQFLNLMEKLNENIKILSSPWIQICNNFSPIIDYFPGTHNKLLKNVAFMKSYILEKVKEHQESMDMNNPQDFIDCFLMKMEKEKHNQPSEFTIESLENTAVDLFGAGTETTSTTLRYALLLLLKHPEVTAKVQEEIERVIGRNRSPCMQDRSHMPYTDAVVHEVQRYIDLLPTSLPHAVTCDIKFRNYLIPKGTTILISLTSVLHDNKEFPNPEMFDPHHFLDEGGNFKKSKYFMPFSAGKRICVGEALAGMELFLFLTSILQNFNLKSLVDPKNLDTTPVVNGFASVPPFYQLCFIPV

This assay addresses Cytochrome P450 2C9 (Homo sapiens) (UniProt P11712). As to the kind of experiment: Cytochrome panel assay with activity outcomes. The conditions noted are these: recombinant CYP, pro-luciferin dealkylation, luminescence, p450-cyp2c9; series mostly up to 57.1 µM; activity, negative = inhibition: at the top concentration.
Turning to `CC(=O)NCCNc1ncnc2ccc(-c3ccc4c(c3)OCO4)cc12`, the activity, negative = inhibition is 5.09% [at 2.29 µM].
The same measure, in the same setting: the same measure for `NC(=O)C1CCN(C(=O)CN2C(=O)c3ccccc3S2(=O)=O)CC1`: 1.61%; for `O=c1c(-c2cccs2)nc2cnc(Nc3ccccc3)nc2n1C[C@H]1CCCO1`: 2.81%.
The same measure, in the same setting: next, `N=C(N)N1CCc2ccccc2C1`: -9.55% [at 25.6 µM]; `CC(C)CNc1nc(N)[nH]c(=O)c1NC=O`: -6.56% [at 11.4 µM].
A word on the AC50: it is the concentration giving half of the maximal activity seen. Regarding `CCn1c(SCc2cccc(C)c2)nnc1-c1ccc(C)cc1`, the “activity, negative = inhibition” value was -21.7%.
Same read-out and setting: next, `N#Cc1c(NC(=O)CCC(=O)O)ccc2ccccc12`: -7.5% [at 11.4 µM].
Regarding `O=C(Nc1ccccc1)C(Cc1ccccc1)NC(=O)C12CC3CC(CC(C3)C1)C2` (configuration not stated), the “activity, negative = inhibition” value is -27.7%.
In the case of `COc1cc2c3cc1Oc1c(OC)c(OC)cc4c1[C@@H](Cc1ccc(O)c(c1)Oc1ccc(cc1)C[C@@H]3N(C)CC2)CN(C)C4`, the activity, negative = inhibition was -25.3% [at 11.4 µM].
The same measure, in the same setting: next, `C=C1CCO[C@@]2([C@H](O)[C@@](C)(O)CO)NC(=O)[C@]1(O)NC2=O`: 5.79% [at 11.4 µM]; `CC1=C(C)/C(=N\OC(=O)/C=C/c2ccccc2)C=CC1=O`: 10.2%.
In the case of `CCC/C=C(\CCC)C(NS(=O)(=O)c1cccc2cccnc12)c1ccc(-c2ccccc2)cc1` (configuration not stated), the AC50 was 2 µM (active).
Take `C/C(=N\NC(=O)COc1ccc([N+](=O)[O-])cc1)C(C)(C)C`: the “activity, negative = inhibition” value is -13.3%.
As to `COc1ccc(-n2c(=O)c(C)nc3cnc(N4CCNCC4)nc32)cc1`, the “activity, negative = inhibition” value is 9.08%.
The same measure, in the same setting: the same measure for `CCNCCCNCCCNCCCNCC`: 25.3%; for `CC1CCN(C(=O)CSc2nc3cccnc3n2C)CC1`: -8.16%.
Turning to `CCOC(=O)N1CCN(C(=O)c2oc3ccc(S(=O)(=O)N4CCCCC4)cc3c2C)CC1`, the concentration at half-maximal activity (AC50) is 10 µM (active).
For the compound `CCc1ccc2c(c1)c(N=NC1=NC(=O)CS1)c(O)n2CC`, the concentration at half-maximal activity (AC50) was 12.6 µM (active).
For `COc1cccc(-c2ccc3ncnc(NCCNC(C)=O)c3c2)c1`, the activity, negative = inhibition is -1.53% [at 2.29 µM].
With `COc1cc(-c2nnc(COC(=O)c3c4c(nc5ccccc35)CCCC4)o2)cc(OC)c1OC`, the half-maximal activity concentration (AC50) is 2 µM (active).
For the compound `COc1ccc(-c2cn3c(C)c(C(=O)NCCN4CCOCC4)sc3n2)cc1`, the AC50 was 7.94 µM (active).
Still for that read-out and setting: the same measure for `Cc1ccccc1Cn1cnc2c(cnn2C(C)(C)C)c1=O`: 15.8 µM (active); for `O=C(CSc1nc2ccccc2c(=O)n1NC(=O)Cc1ccccc1)NCc1ccccc1Cl`: 0.398 µM (active); for `CCOC(=O)Cn1nnc2c(sc3nc4c(c(-c5ccc(Cl)cc5)c32)CCC4)c1=O`: 12.6 µM (active).
On to `Cc1ccc(C(=O)NNC(=O)CSc2nnc(-c3ccncc3)n2-c2ccc(C)cc2)cc1`, for which the AC50 is 5.01 µM (active).
With `COc1ccc(N=Cc2ccc(CNS(=O)(=O)c3ccc(Cl)cc3)o2)cc1`, the “activity, negative = inhibition” value is -5.91%.
Same read-out and setting: next, `Cc1ccc(/C(C#N)=C/c2cccc([N+](=O)[O-])c2)cc1`: -10.5% [at 11.4 µM]; `C[C@@H]1/C=C\CC(=O)OC[C@H](C)C(=O)N[C@@H](C)C(=O)OC1`: 5.57% [at 11.4 µM]; `CC(C)NC(=O)N1CC[C@@]2(CCCN(C(=O)c3csnn3)C2)C1`: 19%.
For the compound `Cc1cnc(CNc2ncnc3ccc(-c4ccccc4C(F)(F)F)cc23)cn1`, the activity, negative = inhibition is -21.8% [at 2.29 µM].
Regarding `O=C(Nc1nnc(C2CC2)s1)c1ccncc1`, the concentration at half-maximal activity (AC50) was 8.91 µM (active).
Take `O=C(COC(=O)COc1ccccc1)Nc1ccc(OC(F)(F)F)cc1`: the “activity, negative = inhibition” value was -22.1%.
`CS(=O)(=O)N1CCC2(CC1)CN(C(c1ccccc1)c1ccccc1)C2`: the “activity, negative = inhibition” value is 11.5%.
For the compound `Cc1ccc(NC(=O)N/C=C/c2ccco2)cc1C`, the AC50 is 15.8 µM (active).
Take `c1ccc(CN2CCC3(CCCc4ccccc43)CC2)cc1`: the “activity, negative = inhibition” value was -8.57%.
Regarding `COc1ccc(/C(C)=N/NC(=O)c2ccc(N(C)C)cc2)cc1`, the “activity, negative = inhibition” value was -59.1%.
Same read-out and setting: the same measure for `C[C@@]1(C(=O)O)CCC[C@@H]1C(=O)O`: 2.33% [at 11.4 µM].
Regarding `CC(C)(C)NC(=O)Cn1cnc([N+](=O)[O-])n1`, the “activity, negative = inhibition” value was 6.83%.
Take `Cc1cc(C)c2cc(CN(Cc3nnnn3Cc3ccc(F)cc3)C3CCCC3)c(=O)[nH]c2c1`: the half-maximal activity concentration (AC50) is 7.08 µM (active).
Consider `Cc1cccc(C)c1NC(=O)/C(C#N)=C/c1cccs1`, for which the AC50 was 11.2 µM (active).
In the case of `CC(C)Cn1c(N)c(C(=O)CSc2ccc3c(c2)OCCO3)c(=O)n(C)c1=O`, the AC50 was 3.55 µM (active).
For `FC(F)(F)c1cnc(N2CCC(=NOCc3ccc(Cl)cc3)CC2)c(Cl)c1`, the “activity, negative = inhibition” value is -12.2%.
Same read-out and setting: the same measure for `CC(C)N=C(Nc1ccc(Cl)cc1)c1cccnc1`: -21.8%.
On the same count and under the same terms, the same measure for `Cn1c(=O)n(CCC(=O)O)c2ccccc21`: 23.1%; for `NCCc1nc(-c2nc(C(=O)O)cs2)cs1`: -10.5% [at 11.4 µM]; for `COc1ccc(/C=N\NC(=O)O)cc1`: -7.71% [at 11.4 µM].
Still for that read-out and setting: the same measure for `O=C(O)CSCNC(=O)CC12CC3CC(CC(C3)C1)C2`: -24.2%.

For the origin of these results see PubChem BioAssay AID1851 (National Center for Advancing Translational Sciences (NCATS), 2009).
